{"source": "the antibiotic and cytotoxicity screens of Wong et al. (2023)", "note": "Screen size: about 39,000 compounds; about 1,500 (3.8%) were called active. Many of the other results were omitted from the sample, so actives are more common in it than they were."}
{"tested_on": "HSkMC (human skeletal muscle cells)", "assay": "cytotoxicity call (relative viability < 0.9)", "conditions": "10 µM"}
{"compound": "Cn1cnc(S(=O)(=O)N2C[C@H](O)COC[C@@H]3O[C@@H](CC(=O)NCc4cccc(F)c4)CC[C@H]32)c1", "cytotoxicity call": "inactive"}
{"compound": "C=CC[C@H](CC(=O)N(CCO)Cc1ccccc1)C(=O)N[C@H](COC(=O)[C@H](CC=C)CC(=O)OC(C)(C)C)Cc1c[nH]c2ccccc12", "cytotoxicity call": "inactive"}
{"compound": "C[C@@H]1CN([C@H](C)CO)C(=O)c2cc(NC(=O)Nc3cccc4ccccc34)ccc2O[C@@H](C)CCCCO[C@@H]1CN(C)CC1CCCCC1", "cytotoxicity call": "active"}
{"compound": "C[C@H]1CN([C@@H](C)CO)C(=O)c2cc(NS(=O)(=O)c3ccc(Cl)cc3)ccc2O[C@@H]1CN(C)Cc1ccc(-c2ccccc2)cc1", "cytotoxicity call": "inactive"}
{"compound": "Cc1ccc(-c2ccc3c(c2)O[C@@H](CN(C)C(=O)NC(C)C)[C@H](C)CN([C@H](C)CO)S3(=O)=O)cc1", "cytotoxicity call": "inactive"}
{"compound": "COc1ccccc1CNC(=O)C[C@H]1C[C@H]2c3cc(NC(=O)NC4CCCC4)ccc3O[C@H]2[C@H](CO)O1", "cytotoxicity call": "inactive"}
{"compound": "C[C@@H]1CN([C@@H](C)CO)C(=O)Cc2cc(NC(=O)Cc3ccccc3)ccc2O[C@H]1CN(C)Cc1ccc(Cl)c(Cl)c1", "cytotoxicity call": "inactive"}
{"compound": "COc1ccc(COCC23Oc4ccccc4[C@H]([C@H]2CO)n2c(c4ccccc4c(-c4ccccc4)c2=O)N3C)cc1", "cytotoxicity call": "inactive"}
{"compound": "C[C@H]1CN([C@@H](C)CO)C(=O)c2cc(NC(=O)Cn3cnnn3)ccc2O[C@H]1CN(C)C(=O)Nc1ccccc1", "cytotoxicity call": "inactive"}
{"compound": "Cc1cc(-c2ccccc2)nc(SCc2ccccc2)c1C#N", "cytotoxicity call": "inactive"}
{"compound": "CCS(=O)(=O)NCC[C@@H]1CC[C@@H](NC(=O)C2CCOCC2)[C@H](CO)O1", "cytotoxicity call": "inactive"}
{"compound": "COc1cc(N2CCC(N(C)C)CC2)ccc1Nc1ncc(Cl)c(Nc2ccccc2P(C)(C)=O)n1", "cytotoxicity call": "active"}
{"compound": "COc1ccc(C#Cc2ccc3c(c2)[C@]2(C(=O)N3)[C@H](C(N)=O)[C@H]3C(=O)O[C@H](c4ccccc4)[C@H](c4ccccc4)N3[C@@H]2c2ccccc2OCCO)cc1", "cytotoxicity call": "active"}
{"compound": "C[C@@H]1CN([C@@H](C)CO)C(=O)c2cc(NC(=O)Nc3cccc4ccccc34)ccc2O[C@@H](C)CCCCO[C@@H]1CN(C)Cc1ccc2c(c1)OCO2", "cytotoxicity call": "inactive"}
{"compound": "Nc1ccc(NC(=O)CCN2CCOCC2)cc1", "cytotoxicity call": "inactive"}
{"compound": "COc1ccc(S(=O)(=O)Nc2ccc3c(c2)C(=O)N([C@@H](C)CO)C[C@H](C)[C@H](CN(C)C(=O)Nc2cccc4ccccc24)OCCCC[C@H](C)O3)cc1", "cytotoxicity call": "inactive"}
{"compound": "C[C@H](CO)N1C[C@H](C)[C@H](CN(C)C(=O)c2ccc3c(c2)OCO3)Oc2cc(-c3cncnc3)ccc2S1(=O)=O", "cytotoxicity call": "inactive"}
{"compound": "CCCCc1nc(-c2ccc(OCCCN(CC)CC)cc2)cn1-c1ccc(Oc2ccc(Cl)cc2)cc1", "cytotoxicity call": "active"}
{"compound": "C[C@H]1CN([C@@H](C)CO)C(=O)c2cc(NC(=O)Nc3ccc(F)cc3)ccc2O[C@@H]1CN(C)C(=O)Nc1ccc(C(F)(F)F)cc1", "cytotoxicity call": "inactive"}
{"compound": "C[C@H](CO)N1C[C@H](C)[C@H](CN(C)S(C)(=O)=O)Oc2ccc(NC(=O)Nc3ccc4c(c3)OCO4)cc2CC1=O", "cytotoxicity call": "inactive"}
{"compound": "C[C@H]1CN([C@@H](C)CO)C(=O)c2cccc(NC(=O)C3CCOCC3)c2O[C@H]1CN(C)S(=O)(=O)c1cn(C)cn1", "cytotoxicity call": "inactive"}
{"compound": "Cc1ccccc1S(=O)(=O)N1C[C@@H](O)COC[C@@H]2O[C@H](CC(=O)N3CCOCC3)CC[C@H]21", "cytotoxicity call": "inactive"}
{"compound": "C[C@@H]1CN([C@H](C)CO)S(=O)(=O)c2ccc(/C=C/c3ccccc3)cc2O[C@@H]1CN(C)C(=O)Nc1cc(F)ccc1F", "cytotoxicity call": "inactive"}
{"compound": "C[C@@H]1CN([C@H](C)CO)C(=O)c2cc(NC(=O)Nc3ccc(C(F)(F)F)cc3)ccc2O[C@@H]1CN(C)Cc1ccc(-c2ccccc2)cc1", "cytotoxicity call": "active"}
{"compound": "CC(C)C(=O)Nc1cccc(Cl)c1", "cytotoxicity call": "inactive"}
{"compound": "C[C@@H]1CN([C@@H](C)CO)C(=O)Cc2cc(NC(=O)C3CCCCC3)ccc2O[C@@H]1CN(C)Cc1ccc(Cl)c(Cl)c1", "cytotoxicity call": "active"}
{"compound": "C[C@@H]1CCCCO[C@@H](CN(C)C(=O)Nc2ccc(C(F)(F)F)cc2)[C@@H](C)CN([C@@H](C)CO)C(=O)c2cc(NC(=O)C3CCCCC3)ccc2O1", "cytotoxicity call": "inactive"}
{"compound": "C[C@]12C[C@]3(O)O[C@@H](O1)[C@]1(COC(=O)c4ccccc4)[C@H]3C[C@@]12O[C@@H]1O[C@H](CO)[C@@H](O)[C@H](O)[C@H]1O", "cytotoxicity call": "inactive"}
{"compound": "C[C@@H]1CCCCO[C@@H](CN(C)Cc2ccccc2)[C@H](C)CN([C@@H](C)CO)C(=O)c2cc(NC(=O)c3ccncc3)ccc2O1", "cytotoxicity call": "inactive"}
{"compound": "C[C@@H]1CCCCO[C@@H](CN(C)S(=O)(=O)c2ccc(Cl)cc2)[C@@H](C)CN([C@@H](C)CO)C(=O)c2cc(NS(=O)(=O)c3ccc(F)cc3)ccc2O1", "cytotoxicity call": "inactive"}
{"compound": "COc1ccc(NC(=O)N(C)C[C@@H]2OCCCC[C@H](C)Oc3ccc(NC(=O)Nc4c(C)noc4C)cc3C(=O)N([C@@H](C)CO)C[C@H]2C)cc1", "cytotoxicity call": "inactive"}
{"compound": "C[C@@H]1CCCCO[C@H](CN(C)Cc2ccccc2)[C@@H](C)CN([C@@H](C)CO)C(=O)c2cc(NC(=O)NC3CCCCC3)ccc2O1", "cytotoxicity call": "inactive"}
{"compound": "COc1ccc(NC(=O)Nc2ccc3c(c2)C(=O)N([C@@H](C)CO)C[C@@H](C)[C@H](CN(C)S(=O)(=O)c2ccc(Cl)cc2)OCCCC[C@@H](C)O3)cc1", "cytotoxicity call": "inactive"}
{"compound": "N=C(N)N.O=C(O)O", "cytotoxicity call": "inactive"}
{"compound": "O=C(C[C@@H]1C[C@@H]2c3cc(NS(=O)(=O)c4ccc(F)cc4)ccc3O[C@@H]2[C@H](CO)O1)NCc1ccc(Oc2ccccc2)cc1", "cytotoxicity call": "inactive"}
{"compound": "COc1ccc2c3c([nH]c2c1)[C@@H](CO)N(C[C@]13CCN(CC1)Cc1nccs1)C(=O)C1CCOCC1", "cytotoxicity call": "inactive"}
{"compound": "CO[C@@H]1CN(C)C(=O)c2cc(NS(=O)(=O)CC(F)(F)F)ccc2OC[C@@H](C)N(Cc2cccnc2)C[C@@H]1C", "cytotoxicity call": "inactive"}
{"compound": "COC1C=COC2(C)Oc3c(C)c(O)c4c(O)c(c(C=NN5CCN(C6CCCC6)CC5)c(O)c4c3C2=O)NC(=O)C(C)=CC=CC(C)C(O)C(C)C(O)C(C)C(OC(C)=O)C1C", "note": "(stereo not given)", "cytotoxicity call": "inactive"}
{"compound": "Cn1cnc(S(=O)(=O)N2C[C@@H](O)COC[C@@H]3O[C@@H](CC(=O)NC4Cc5ccccc5C4)CC[C@H]32)c1", "cytotoxicity call": "inactive"}
{"compound": "C[C@@H]1CCCCO[C@H](CN(C)Cc2ccc3c(c2)OCO3)[C@@H](C)CN([C@H](C)CO)C(=O)c2cc(NS(=O)(=O)c3ccccc3)ccc2O1", "cytotoxicity call": "inactive"}
{"compound": "Cl.Cl.N=C(NCCCCCCNC(=N)NC(=N)Nc1ccc(Cl)cc1)NC(=N)Nc1ccc(Cl)cc1", "cytotoxicity call": "active"}
{"compound": "CC(C)NC(=O)N(C)C[C@@H]1OCCCC[C@@H](C)Oc2ccc(NC(=O)Nc3ccc(C(F)(F)F)cc3)cc2C(=O)N([C@@H](C)CO)C[C@H]1C", "cytotoxicity call": "inactive"}
{"compound": "Cc1noc(C)c1NC(=O)Nc1cccc2c1O[C@H](CN(C)Cc1ccc(Oc3ccccc3)cc1)[C@@H](C)CN([C@H](C)CO)C2=O", "cytotoxicity call": "inactive"}
{"compound": "COc1ccccc1C#Cc1cnc2c(c1)C(=O)N([C@H](C)CO)C[C@@H](C)[C@H](CN(C)S(=O)(=O)c1cn(C)cn1)O2", "cytotoxicity call": "active"}
{"compound": "CCc1nc2ccc(C(=O)NC3CCN(Cc4ccccc4)CC3)cn2c1N(C)Cc1cc2ccccc2s1", "cytotoxicity call": "active"}
{"compound": "Cc1ccc(S(=O)(=O)Nc2ccc3c(c2)C(=O)N([C@H](C)CO)C[C@H](C)[C@H](CN(C)Cc2ccncc2)OCCCC[C@H](C)O3)cc1", "cytotoxicity call": "inactive"}
{"compound": "C[C@H](O)C#Cc1ccc2c(c1)O[C@@H](CN(C)C(=O)Cc1ccccn1)[C@H](C)CN([C@H](C)CO)S2(=O)=O", "cytotoxicity call": "inactive"}
{"compound": "CO[C@@H]1CN(C)C(=O)c2ccc(NS(=O)(=O)CC(F)(F)F)cc2OC[C@@H](C)N(Cc2nccs2)C[C@@H]1C", "cytotoxicity call": "inactive"}
{"compound": "C[C@@H]1CN([C@@H](C)CO)C(=O)Cc2cc(NS(=O)(=O)c3cn(C)cn3)ccc2O[C@H]1CN(C)CC1CCCCC1", "cytotoxicity call": "inactive"}
{"compound": "COCC#Cc1cnc2c(c1)C(=O)N([C@H](C)CO)C[C@H](C)[C@H](CN(C)C(=O)Nc1ccc(OC)cc1)O2", "cytotoxicity call": "inactive"}
{"compound": "C[C@@H]1CCCCO[C@H](CN(C)C(=O)c2ccccc2)[C@@H](C)CN([C@H](C)CO)C(=O)c2cc(NC(=O)C3CCCCC3)ccc2O1", "cytotoxicity call": "inactive"}
{"compound": "CC1(C)[C@H](C(N)=O)CC[C@@]1(C)C(=O)O", "cytotoxicity call": "inactive"}
{"compound": "C[C@H](CO)N1C[C@H](C)[C@H](CN(C)C(=O)Nc2ccc(F)cc2)OCCCC[C@H](C)Oc2ccc(NC(=O)Nc3ccc(F)cc3)cc2C1=O", "cytotoxicity call": "inactive"}
{"compound": "C[C@H]1CN([C@@H](C)CO)C(=O)c2cccc(NC(=O)CCCCCC(=O)Nc3ccccc3N)c2O[C@@H]1CN(C)Cc1ccc(-c2ccccc2)cc1", "cytotoxicity call": "active"}
{"compound": "CCC[C@@H](O)C#Cc1cnc2c(c1)C(=O)N([C@H](C)CO)C[C@H](C)[C@H](CN(C)S(C)(=O)=O)O2", "cytotoxicity call": "inactive"}
{"compound": "Cc1ccc(S(=O)(=O)N(C)C[C@H]2Oc3c(NC(=O)Nc4ccc(C(F)(F)F)cc4)cccc3C(=O)N([C@@H](C)CO)C[C@@H]2C)cc1", "cytotoxicity call": "inactive"}
{"compound": "Cc1cccc[n+]1C", "cytotoxicity call": "inactive"}
{"compound": "COc1ccccc1C(=O)Nc1ccc2c(c1)C(=O)N(C)[C@@H]1CC[C@H](CC(=O)NCc3ccc(Cl)c(Cl)c3)O[C@H]1CO2", "cytotoxicity call": "inactive"}
{"compound": "COC(=O)C[C@H]1C=C[C@H](N)[C@H](CO)O1", "cytotoxicity call": "inactive"}
{"compound": "COc1ccc2c3c([nH]c2c1)[C@H](CO)N(C[C@]13CN(Cc2cc(on2)-c2ccccc2)C1)C(=O)Nc1ccc(cc1)F", "cytotoxicity call": "active"}
{"compound": "C[C@@H]1CN([C@H](C)CO)C(=O)Cc2cc(NC(=O)c3ccncc3)ccc2O[C@@H]1CN(C)S(=O)(=O)c1ccc(F)cc1", "cytotoxicity call": "inactive"}
{"compound": "CC(=O)NCCCC[C@@H]1NC(=O)[C@H]2C[C@@H](C(=O)NCc3ccc(F)cc3)[C@@H](c3ccc(O)cc3)N2C1=O", "cytotoxicity call": "inactive"}
{"compound": "CC(C)NC(=O)Nc1cccc2c1O[C@@H](CN(C)C(=O)Nc1ccc3c(c1)OCO3)[C@H](C)CN([C@H](C)CO)C2=O", "cytotoxicity call": "inactive"}
{"compound": "C[C@@H]1CN([C@H](C)CO)C(=O)c2cccc(NC(=O)Nc3ccc(F)cc3)c2O[C@H]1CN(C)CC1CCCCC1", "cytotoxicity call": "inactive"}
{"compound": "O=C(C[C@@H]1CC[C@@H]2[C@H](COC[C@@H](O)CN2C(=O)c2cnccn2)O1)N1CCN(c2ccccc2)CC1", "cytotoxicity call": "inactive"}
